Source: PubChem BioAssay AID1159580 (chemical genetic matrix, 2015)
About 2,000 (36%) of roughly 5,500 compounds were called active. Another 18% or so got no clear call; they are omitted. Cut-off read from the data, not from the text of the source: active = normalized growth mostly below about 0.91 (no sharp cut-off); inconclusive = no clear call, values can overlap the other calls; inactive = mostly above about 0.92. The list shows a part of the results.

Assay: chemical genetic growth profiling, strain panel (AID 1159580);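 note: tested at 20 µM; growth read once vehicle control cultures reached saturation at 30 °C; 1 = growth at the plate median or of vehicle wells; lower values mean less growth of the strain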
Conditions: growth OD

Measured: normalized growth

CC(=O)Oc1cc(OC(C)=O)c2c(c1)O[C@H](c1ccc(OC(C)=O)c(OC(C)=O)c1)[C@@H](OC(C)=O)C2
inactive: S. cerevisiae deletion strains, locus YJR066W, strain TOR1, active compounds read low 0.934 | S. cerevisiae deletion strains, locus YJR075W, strain HOC1, active compounds read low 1.01 | S. cerevisiae deletion strains, locus YKL009W, strain mrt4, active compounds read low 1.04 | S. cerevisiae deletion strains, locus YKL068W, active compounds read low 0.987 | S. cerevisiae deletion strains, locus YKL085W, strain MDH1 (second series), active compounds read low 0.983 | S. cerevisiae deletion strains, locus YKL085W, strain MDH1, active compounds read low 0.983 | S. cerevisiae deletion strains, locus YKL160W, strain elf1, active compounds read low 1 | S. cerevisiae deletion strains, locus YKL190W, strain CNB1, active compounds read low 0.997 | S. cerevisiae deletion strains, locus YKR001C, strain vps1, active compounds read low 0.97 | S. cerevisiae deletion strains, locus YKR026C, strain gcn3, active compounds read low 0.972 | S. cerevisiae deletion strains, locus YKR091W, strain srl3, active compounds read low 1 | S. cerevisiae deletion strains, locus YLL001W, strain dnm1, active compounds read low 0.992 | S. cerevisiae deletion strains, locus YLL026W, active compounds read low 0.995 | S. cerevisiae deletion strains, locus YLL041C, strain sdh2, active compounds read low 0.997 | S. cerevisiae deletion strains, locus YLR027C, strain aat2, active compounds read low 1.02 | S. cerevisiae deletion strains, locus YLR039C, strain RIC1, active compounds read low 1.04 | S. cerevisiae deletion strains, locus YLR058C, strain SHM2, active compounds read low 1 | S. cerevisiae deletion strains, locus YLR102C, strain apc9, active compounds read low 0.986 | S. cerevisiae deletion strains, locus YLR113W, strain HOG1, active compounds read low 0.966 | S. cerevisiae deletion strains, locus YLR221C, strain rsa3, active compounds read low 1.01 | S. cerevisiae deletion strains, locus YLR258W, strain gsy2, active compounds read low 1 | S. cerevisiae deletion strains, locus YLR262C, strain YPT6 (second series), active compounds read low 0.998 | S. cerevisiae deletion strains, locus YLR262C, strain YPT6, active compounds read low 1.09 | S. cerevisiae deletion strains, locus YLR268W, strain sec22, active compounds read low 0.958 | S. cerevisiae deletion strains, locus YLR320W, strain mms22, active compounds read low 0.977 | S. cerevisiae deletion strains, locus YLR330W, strain CHS5, active compounds read low 0.995 | S. cerevisiae deletion strains, locus YLR342W, strain FKS1 (second series), active compounds read low 0.979 | S. cerevisiae deletion strains, locus YLR342W, strain FKS1, active compounds read low 0.994 | S. cerevisiae deletion strains, locus YLR357W, strain rsc2, active compounds read low 0.992 | S. cerevisiae deletion strains, locus YLR370C, strain arc18, active compounds read low 1.01 | S. cerevisiae deletion strains, locus YLR371W, strain rom2, active compounds read low 0.959 | S. cerevisiae deletion strains, locus YLR384C, strain iki3, active compounds read low 1 | S. cerevisiae deletion strains, locus YLR418C, strain cdc73, active compounds read low 1.03 | S. cerevisiae deletion strains, locus YML016C, strain PPZ1, active compounds read low 0.978 | S. cerevisiae deletion strains, locus YML032C, strain rad52, active compounds read low 1.01 | S. cerevisiae deletion strains, locus YML120C, strain ndi1, active compounds read low 1.01 | S. cerevisiae deletion strains, locus YML124C, strain tub3, active compounds read low 0.981 | S. cerevisiae deletion strains, locus YMR058W, strain fet3, active compounds read low 1 | S. cerevisiae deletion strains, locus YMR078C, strain ctf18, active compounds read low 0.964 | S. cerevisiae deletion strains, locus YMR125W, strain sto1, active compounds read low 0.996 | S. cerevisiae deletion strains, locus YMR129W, active compounds read low 1 | S. cerevisiae deletion strains, locus YMR205C, strain PFK2, active compounds read low 0.972 | S. cerevisiae deletion strains, locus YMR223W, strain ubp8, active compounds read low 1 | S. cerevisiae deletion strains, locus YMR231W, strain pep5, active compounds read low 1 | S. cerevisiae deletion strains, locus YMR307W, strain GAS1, active compounds read low 1.1 | S. cerevisiae deletion strains, locus YNL067W, strain RPL9B, active compounds read low 1 | S. cerevisiae deletion strains, locus YNL071W, strain lat1, active compounds read low 1.01 | S. cerevisiae deletion strains, locus YNL153C, strain GIM3, active compounds read low 1 | S. cerevisiae deletion strains, locus YNL183C, strain NPR1, active compounds read low 0.904 | S. cerevisiae deletion strains, locus YNL209W, strain ssb2, active compounds read low 1 | S. cerevisiae deletion strains, locus YNL233W, strain BNI4, active compounds read low 0.983 | S. cerevisiae deletion strains, locus YNL248C, strain rpa49, active compounds read low 1.01 | S. cerevisiae deletion strains, locus YNL250W, strain rad50, active compounds read low 0.977 | S. cerevisiae deletion strains, locus YNL271C, strain bni1, active compounds read low 0.975 | S. cerevisiae deletion strains, locus YNL298W, strain CLA4, active compounds read low 0.979 | S. cerevisiae deletion strains, locus YNL307C, strain MCK1, active compounds read low 0.98 | S. cerevisiae deletion strains, locus YNL322C, strain KRE1 (second series), active compounds read low 0.997 | S. cerevisiae deletion strains, locus YNL322C, strain KRE1, active compounds read low 0.998 | S. cerevisiae deletion strains, locus YNR049C, strain mso1, active compounds read low 0.995 | S. cerevisiae deletion strains, locus YNR052C, strain pop2, active compounds read low 0.981 | S. cerevisiae deletion strains, locus YOL012C, strain htz1 0.674 | S. cerevisiae deletion strains, locus YOL147C, strain pex11, active compounds read low 1 | S. cerevisiae deletion strains, locus YOR001W, strain rrp6, active compounds read low 0.997 | S. cerevisiae deletion strains, locus YOR061W, strain CKA2, active compounds read low 0.977 | S. cerevisiae deletion strains, locus YOR069W, strain VPS5, active compounds read low 0.989 | S. cerevisiae deletion strains, locus YOR070C, strain gyp1, active compounds read low 1 | S. cerevisiae deletion strains, locus YOR080W, strain dia2, active compounds read low 0.998 | S. cerevisiae deletion strains, locus YOR083W, strain WHI5, active compounds read low 1.01 | S. cerevisiae deletion strains, locus YOR106W, strain vam3, active compounds read low 1 | S. cerevisiae deletion strains, locus YOR136W, strain idh2, active compounds read low 0.965 | S. cerevisiae deletion strains, locus YOR144C, strain elg1, active compounds read low 0.982 | S. cerevisiae deletion strains, locus YOR184W, strain ser1, active compounds read low 0.986 | S. cerevisiae deletion strains, locus YOR231W, strain MKK1, active compounds read low 0.974 | S. cerevisiae deletion strains, locus YOR265W, strain rbl2, active compounds read low 1 | S. cerevisiae deletion strains, locus YOR270C, strain vph1, active compounds read low 0.988 | S. cerevisiae deletion strains, locus YOR290C, strain snf2, active compounds read low 0.961 | S. cerevisiae deletion strains, locus YOR316C, strain cot1, active compounds read low 0.986 | S. cerevisiae deletion strains, locus YPL051W, strain arl3, active compounds read low 1.01 | S. cerevisiae deletion strains, locus YPL055C, strain LGE1, active compounds read low 0.999 | S. cerevisiae deletion strains, locus YPL078C, strain atp4, active compounds read low 1.02 | S. cerevisiae deletion strains, locus YPL106C, strain sse1, active compounds read low 0.996 | S. cerevisiae deletion strains, locus YPL240C, strain hsp82, active compounds read low 0.992 | S. cerevisiae deletion strains, locus YPL241C, strain CIN2, active compounds read low 0.999 | S. cerevisiae deletion strains, locus YPL256C, strain CLN2, active compounds read low 0.974 | S. cerevisiae deletion strains, locus YPR119W, strain clb2, active compounds read low 0.979 | S. cerevisiae deletion strains, locus YPR141C, strain kar3, active compounds read low 0.981 | S. cerevisiae deletion strains, locus YPR163C, strain tif3, active compounds read low 0.994 | S. cerevisiae deletion strains, locus YPR167C, strain met16, active compounds read low 0.978 | S. cerevisiae deletion strains, strain wtn01, active compounds read low 0.951 | S. cerevisiae strains, strain wild type, active compounds read low 0.993
